Our source for the Percent Effect values is ChEMBL document CHEMBL3988442, “University of Dundee, Small-Polar-MMV Screening Library” (2021).

Holding throughout (design): scale not given: direction of the effect not stated beside the values
Experiment [1] has as its target Protein translocase subunit SecA (Escherichia coli (strain K12)) (UniProt P10408). Kind of experiment: Assay to Identify E. coli SecA ATPase Inhibitors. As to conditions: 30 µM. The class given is functional.
The target in experiment [2] is T1, Ubiquitin-activating enzyme e1, putative (Leishmania donovani (strain BPK282A1)) (UniProt E9BSI1).
T1 sequence (whole entry): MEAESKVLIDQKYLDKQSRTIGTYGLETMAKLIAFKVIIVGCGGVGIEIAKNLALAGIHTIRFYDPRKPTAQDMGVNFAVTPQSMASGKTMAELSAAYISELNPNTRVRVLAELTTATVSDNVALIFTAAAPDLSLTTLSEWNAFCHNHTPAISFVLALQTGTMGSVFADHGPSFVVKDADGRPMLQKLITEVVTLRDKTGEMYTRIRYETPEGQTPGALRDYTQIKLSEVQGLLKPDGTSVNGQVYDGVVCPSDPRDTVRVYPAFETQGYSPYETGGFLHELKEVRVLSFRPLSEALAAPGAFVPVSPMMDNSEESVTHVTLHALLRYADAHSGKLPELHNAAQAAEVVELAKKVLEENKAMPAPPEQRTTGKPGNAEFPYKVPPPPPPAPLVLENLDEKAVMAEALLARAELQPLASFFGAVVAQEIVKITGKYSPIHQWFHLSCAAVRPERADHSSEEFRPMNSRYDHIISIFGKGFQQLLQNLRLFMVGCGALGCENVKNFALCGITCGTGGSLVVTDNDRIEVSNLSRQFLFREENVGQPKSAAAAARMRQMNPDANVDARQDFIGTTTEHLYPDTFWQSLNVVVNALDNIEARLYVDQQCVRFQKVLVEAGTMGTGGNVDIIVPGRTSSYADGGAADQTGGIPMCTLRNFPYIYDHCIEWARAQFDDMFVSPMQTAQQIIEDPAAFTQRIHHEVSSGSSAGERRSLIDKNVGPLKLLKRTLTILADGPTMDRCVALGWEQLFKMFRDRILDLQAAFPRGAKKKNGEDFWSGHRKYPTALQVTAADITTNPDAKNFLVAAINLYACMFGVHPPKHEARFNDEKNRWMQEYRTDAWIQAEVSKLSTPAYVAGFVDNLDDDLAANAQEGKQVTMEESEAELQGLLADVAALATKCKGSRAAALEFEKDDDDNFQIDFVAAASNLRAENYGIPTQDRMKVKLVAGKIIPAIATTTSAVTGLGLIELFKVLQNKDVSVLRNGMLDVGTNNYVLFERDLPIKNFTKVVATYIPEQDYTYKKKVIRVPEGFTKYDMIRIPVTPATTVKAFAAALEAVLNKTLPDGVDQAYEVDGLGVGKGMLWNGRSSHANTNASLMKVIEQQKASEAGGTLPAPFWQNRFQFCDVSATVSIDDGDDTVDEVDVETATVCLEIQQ
Nature of the experiment: Leishmania donovani Ubiquitin Activating Enzyme (LdE1). The class given is functional. Particulars: 30 µM.

In experiment [3] the target is AMP-activated protein kinase, AMPK (Homo sapiens) (UniProt P54646+O43741+P54619+Q9UGJ0+Q9Y478+Q13131+Q9UGI9). Nature of the experiment: AMP-dependent Kinase enzyme assay. An in vitro enzyme assay that detects ADP turnover that is directly proportional to AMPK activity. This uses naive AMPK that is activated during the assay with MK-8722. The format is functional. Particulars: 30 µM.

For experiment [4], the target named is Sialic acid-binding Ig-like lectin 9 (Homo sapiens) (UniProt Q9Y336). Nature of the experiment: Hs-Siglec9 ALPHAscreen SOP 20170721. As to conditions: 10 µM. For orientation: In Alpha technology, singlet oxygen from a donor bead excites a nearby acceptor bead.
Experiment [5] concerns Trypanosoma cruzi. Kind of experiment: Trypanosoma cruzi phosphomannomutase and mannose-1-phosphate guanylyltransferase assay. The format is functional. Particulars: 10 µM.
Experiment [6] has as its target T2, Arginase-2, mitochondrial (Homo sapiens) (UniProt P78540).
T2 sequence (whole entry): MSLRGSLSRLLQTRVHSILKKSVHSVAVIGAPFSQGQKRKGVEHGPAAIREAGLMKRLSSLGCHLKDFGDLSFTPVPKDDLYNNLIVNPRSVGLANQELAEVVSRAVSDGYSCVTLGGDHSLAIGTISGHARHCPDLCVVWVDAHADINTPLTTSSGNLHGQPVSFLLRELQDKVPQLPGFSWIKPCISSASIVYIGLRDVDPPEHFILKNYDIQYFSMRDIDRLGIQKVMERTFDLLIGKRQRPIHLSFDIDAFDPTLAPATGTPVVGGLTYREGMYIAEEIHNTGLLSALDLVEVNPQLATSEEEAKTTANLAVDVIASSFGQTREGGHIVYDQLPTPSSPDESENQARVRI
Kind of experiment: in vitro enzyme assay to detect the production of urea directly proportional to the activity of Arginase II. Further: in the data most compounds retested in dose-response had high values. The class given is functional. Particulars: 33.3 µM.

The target of experiment [7] is T3, Proteasome subunit beta (Trypanosoma cruzi) (UniProt O96673).
T3 sequence (whole entry): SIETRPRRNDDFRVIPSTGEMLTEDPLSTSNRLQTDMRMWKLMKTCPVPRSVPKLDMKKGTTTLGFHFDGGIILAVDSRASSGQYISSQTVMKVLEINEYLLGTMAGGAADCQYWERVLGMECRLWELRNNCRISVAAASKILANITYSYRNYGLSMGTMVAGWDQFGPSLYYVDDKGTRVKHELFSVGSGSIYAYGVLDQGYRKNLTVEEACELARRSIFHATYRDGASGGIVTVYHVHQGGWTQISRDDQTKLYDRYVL
Nature of the experiment: Trypanosoma cruzi proteasome chymotrypsin-like activity (TcProtChymo) assay. Further: in the data most compounds retested in dose-response had high values. The class given is functional. Particulars: 9.37 µM.

The species named for experiment [8] is Homo sapiens. Nature of the experiment: To identify inhibition of the IFN signalling (Jak-Stat) pathway via expression of an eGFP reporter gene under the control of an IFN-stimulated response element (ISRE) containing MxA promoter. The class given is functional. Particulars: 30 µM. In general terms: In a reporter assay the amount or activity of a reporter protein is the signal.

In experiment [9] the target is T4, Tyrosyl-tRNA synthetase, putative (Trypanosoma cruzi (strain CL Brener)) (UniProt Q4DSP6).
T4 sequence (whole entry): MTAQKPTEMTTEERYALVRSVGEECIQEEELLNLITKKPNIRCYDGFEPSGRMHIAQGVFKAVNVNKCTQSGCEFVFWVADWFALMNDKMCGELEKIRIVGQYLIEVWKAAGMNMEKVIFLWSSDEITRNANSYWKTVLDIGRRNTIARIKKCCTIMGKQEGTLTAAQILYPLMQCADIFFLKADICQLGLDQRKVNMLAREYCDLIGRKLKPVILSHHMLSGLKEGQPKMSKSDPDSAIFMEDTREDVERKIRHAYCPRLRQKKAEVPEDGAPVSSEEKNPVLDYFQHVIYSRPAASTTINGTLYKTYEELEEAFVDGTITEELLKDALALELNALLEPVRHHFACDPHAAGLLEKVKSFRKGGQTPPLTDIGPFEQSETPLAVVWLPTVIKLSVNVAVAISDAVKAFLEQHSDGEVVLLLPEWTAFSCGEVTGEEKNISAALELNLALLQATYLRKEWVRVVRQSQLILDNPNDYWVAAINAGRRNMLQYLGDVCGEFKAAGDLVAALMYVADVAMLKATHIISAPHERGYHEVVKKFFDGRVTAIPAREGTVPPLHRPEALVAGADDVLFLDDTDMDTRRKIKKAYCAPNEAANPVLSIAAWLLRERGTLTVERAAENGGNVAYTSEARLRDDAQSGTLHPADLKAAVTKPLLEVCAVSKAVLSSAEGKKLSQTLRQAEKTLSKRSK
Nature of the experiment: Trypanosoma cruzi tyrosyl tRNA synthetase (TcYRS) _High Tyrosine SOP. Further: in the data most compounds retested in dose-response had high values. The format is functional. Particulars: 30 µM.

Experiment [10] deals with T4, Tyrosyl-tRNA synthetase, putative (Trypanosoma cruzi (strain CL Brener)). Nature of the experiment: Trypanosoma cruzi tyrosyl tRNA synthetase (TcYRS) SOP. The class given is functional. As to conditions: 30 µM.
Experiment [11] deals with Chromo domain-containing protein 1 (Saccharomyces cerevisiae (strain ATCC 204508 / S288c) (Baker's yeast)) (UniProt P32657). Kind of experiment: ScCHD-1 Enzyme Inhibition Assay. Further: in the data most compounds retested in dose-response had high values. The format is functional. Particulars: 30 µM.

Structures are written as SMILES. For some of these results: Entries with a potency or affinity are not part of this list.

Sequence of Protein translocase subunit SecA (Escherichia coli (strain K12)) (P10408 whole entry): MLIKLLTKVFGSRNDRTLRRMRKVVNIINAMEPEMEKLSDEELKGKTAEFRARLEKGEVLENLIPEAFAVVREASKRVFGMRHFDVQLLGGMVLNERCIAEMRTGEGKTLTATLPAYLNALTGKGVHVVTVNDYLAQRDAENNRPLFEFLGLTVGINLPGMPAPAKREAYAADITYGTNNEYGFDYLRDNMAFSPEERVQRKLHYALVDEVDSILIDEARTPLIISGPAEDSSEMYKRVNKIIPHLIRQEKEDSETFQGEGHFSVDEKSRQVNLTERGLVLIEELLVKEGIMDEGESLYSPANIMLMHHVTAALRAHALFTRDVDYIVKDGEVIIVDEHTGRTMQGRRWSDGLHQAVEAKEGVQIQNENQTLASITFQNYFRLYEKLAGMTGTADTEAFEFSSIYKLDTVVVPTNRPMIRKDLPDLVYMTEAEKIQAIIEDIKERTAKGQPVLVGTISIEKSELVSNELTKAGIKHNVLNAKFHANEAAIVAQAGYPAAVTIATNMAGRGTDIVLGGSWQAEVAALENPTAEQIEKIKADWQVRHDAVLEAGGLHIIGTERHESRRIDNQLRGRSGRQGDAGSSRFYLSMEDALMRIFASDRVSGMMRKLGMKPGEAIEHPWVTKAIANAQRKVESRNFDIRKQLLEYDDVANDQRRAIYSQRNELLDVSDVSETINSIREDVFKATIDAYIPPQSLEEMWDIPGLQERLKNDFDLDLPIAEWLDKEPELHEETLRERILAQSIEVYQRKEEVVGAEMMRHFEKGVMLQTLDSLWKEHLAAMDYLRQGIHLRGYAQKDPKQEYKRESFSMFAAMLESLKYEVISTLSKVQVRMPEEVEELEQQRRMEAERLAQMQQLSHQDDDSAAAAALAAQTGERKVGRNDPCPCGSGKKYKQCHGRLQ
Sequence of Chromo domain-containing protein 1 (Saccharomyces cerevisiae (strain ATCC 204508 / S288c) (Baker's yeast)) (P32657 whole entry, the tested form may be a part): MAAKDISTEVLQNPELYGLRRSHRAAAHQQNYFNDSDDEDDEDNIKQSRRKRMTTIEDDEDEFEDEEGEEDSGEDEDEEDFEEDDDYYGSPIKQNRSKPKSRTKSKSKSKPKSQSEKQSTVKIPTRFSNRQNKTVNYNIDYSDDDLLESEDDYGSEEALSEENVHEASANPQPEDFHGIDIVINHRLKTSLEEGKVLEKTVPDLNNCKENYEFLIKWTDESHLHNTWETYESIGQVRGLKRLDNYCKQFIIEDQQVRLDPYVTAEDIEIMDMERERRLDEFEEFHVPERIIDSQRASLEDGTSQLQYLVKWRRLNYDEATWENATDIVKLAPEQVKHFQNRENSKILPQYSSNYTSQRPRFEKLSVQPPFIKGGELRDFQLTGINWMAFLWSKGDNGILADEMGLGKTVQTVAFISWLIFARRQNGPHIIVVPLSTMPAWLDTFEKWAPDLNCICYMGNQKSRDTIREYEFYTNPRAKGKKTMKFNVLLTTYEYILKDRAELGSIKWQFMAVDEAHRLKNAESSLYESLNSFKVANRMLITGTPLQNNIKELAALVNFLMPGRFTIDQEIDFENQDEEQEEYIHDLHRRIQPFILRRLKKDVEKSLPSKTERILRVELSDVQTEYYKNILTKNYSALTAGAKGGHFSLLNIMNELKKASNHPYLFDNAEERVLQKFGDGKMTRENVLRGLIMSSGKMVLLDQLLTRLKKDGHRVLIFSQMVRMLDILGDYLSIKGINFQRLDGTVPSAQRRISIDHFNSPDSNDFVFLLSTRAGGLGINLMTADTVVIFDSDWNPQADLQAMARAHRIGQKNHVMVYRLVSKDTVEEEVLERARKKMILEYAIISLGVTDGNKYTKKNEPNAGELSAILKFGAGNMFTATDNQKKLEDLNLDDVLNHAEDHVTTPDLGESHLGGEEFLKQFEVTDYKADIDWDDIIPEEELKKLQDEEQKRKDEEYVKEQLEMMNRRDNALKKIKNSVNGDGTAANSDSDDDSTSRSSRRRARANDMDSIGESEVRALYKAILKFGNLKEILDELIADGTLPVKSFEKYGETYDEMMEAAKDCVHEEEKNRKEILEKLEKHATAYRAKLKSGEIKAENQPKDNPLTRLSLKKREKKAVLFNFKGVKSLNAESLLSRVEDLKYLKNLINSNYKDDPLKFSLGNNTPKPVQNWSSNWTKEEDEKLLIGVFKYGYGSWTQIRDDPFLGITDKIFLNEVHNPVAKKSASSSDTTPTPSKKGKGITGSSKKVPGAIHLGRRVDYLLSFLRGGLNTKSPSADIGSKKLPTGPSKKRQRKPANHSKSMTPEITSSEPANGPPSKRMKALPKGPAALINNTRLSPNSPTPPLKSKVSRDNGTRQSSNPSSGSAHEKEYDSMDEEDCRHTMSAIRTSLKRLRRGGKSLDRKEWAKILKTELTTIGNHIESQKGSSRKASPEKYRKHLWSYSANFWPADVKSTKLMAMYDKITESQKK
Sequence of Sialic acid-binding Ig-like lectin 9 (Homo sapiens) (Q9Y336 whole entry): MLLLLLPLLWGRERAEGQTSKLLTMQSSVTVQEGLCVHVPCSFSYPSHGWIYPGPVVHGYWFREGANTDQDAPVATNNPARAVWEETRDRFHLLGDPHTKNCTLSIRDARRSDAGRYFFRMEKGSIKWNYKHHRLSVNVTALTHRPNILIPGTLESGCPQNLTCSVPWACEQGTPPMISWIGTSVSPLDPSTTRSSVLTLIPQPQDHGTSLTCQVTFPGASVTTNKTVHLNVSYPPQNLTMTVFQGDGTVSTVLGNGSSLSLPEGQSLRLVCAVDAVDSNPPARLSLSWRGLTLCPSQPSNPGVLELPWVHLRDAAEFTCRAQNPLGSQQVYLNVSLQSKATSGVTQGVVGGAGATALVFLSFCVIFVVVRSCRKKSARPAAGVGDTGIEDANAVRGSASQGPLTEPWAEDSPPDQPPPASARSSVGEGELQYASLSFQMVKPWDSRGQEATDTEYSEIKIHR

In the case of `O=C(O)[C@@H]1CN(C(=O)c2cc(C3CC3)n[nH]2)C[C@H]1c1cccc(F)c1`, the Percent Effect is -3.18% in [1]; 16.4% in experiment [2]; -3.35% in experiment [3]; 7.52% in experiment [4]; 2.98% in experiment [5]; -7.58% in experiment [6]. The Percent Effect in experiment [7] was 14.5%; in experiment [8] it was -4.38%; in experiment [9] it was 3.12%; in experiment [10], 21%; in experiment [11], -6.55%.

On to `CNC(=O)c1cccc(C2CNCCN2C(C)=O)c1` (stereo unspecified), for which the Percent Effect is 0.479% in [1]; 14.9% in experiment [2]; 9.34% in experiment [3]; -6.16% in [4]; -4.15% in experiment [5]; -0.232% in experiment [6]. For the same compound, the Percent Effect is 10.6% in [7]; 19.3% in experiment [8]; 2.15% in experiment [9]; 3.9% in [10]; -8.27% in experiment [11].

For the compound `COc1ccc(OC)c(-c2nc(CN(C)Cc3nncn3C)c(C)o2)c1`, the Percent Effect was -4.01% in experiment [1]; 11% in [2]; 12% in experiment [3]; -0.646% in experiment [4]; -1.57% in experiment [5]; 0.909% in experiment [6]. Besides, the Percent Effect in experiment [7] was 13.7%; in [8], -0.225%; in experiment [9] it was 7.53%; in experiment [10] it was 15%; in experiment [11], -5.1%.

As to `Cc1ccc(NC(=O)c2cc(S(=O)(=O)N3CCCCC3)c[nH]2)cc1F`, the Percent Effect in experiment [1] is -2.47%; in experiment [2], 5.2%; in [3], 59.4%; in [4], -11.2%; in experiment [5], -5.03%; in experiment [6], 5.81%. The Percent Effect in experiment [7] was 6.61%; in experiment [8], 4.38%; in [9], 5.29%; in experiment [10], -21.8%; in [11], -9.19%.

On to `CC(=O)NC(C)c1ccc(OCC2CC2)c(F)c1` (stereo unspecified), for which the Percent Effect in experiment [1] was -2.63%; in experiment [2], 5.26%; in experiment [3], -0.202%; in [4], 5%; in experiment [5], 3.21%; in [6] it was -9.47%. The Percent Effect was 4.7% in [7]; 7.74% in experiment [8]; 4.25% in experiment [9]; 7.79% in experiment [10]; -7.19% in [11].

Take `O=C(c1cccc(OC2CCCC2)c1)N1CCCC(n2cncn2)C1` (stereo unspecified): the Percent Effect in experiment [1] was -4.01%; in experiment [2], 5.41%; in [3], 12.1%; in [4] it was 4.98%; in experiment [5], 5.57%; in experiment [6], -5.61%. Also, the Percent Effect in experiment [7] is -3.06%; in experiment [8], 21.5%; in [9] it was 7.39%; in [10], 13.6%; in [11], -11.7%.

As for `Cc1cnn(CC2CCCCN2Cc2nnc(-c3ccco3)o2)c1` (stereo unspecified), the Percent Effect in experiment [1] is -5.16%; in [2] it was 13.5%; in [3] it was -9.36%; in [4], 20.3%; in [5], 3.11%; in experiment [6], -5.61%. Besides, the Percent Effect is 13.3% in experiment [7]; 7.01% in experiment [8]; 8.37% in experiment [9]; 18.5% in experiment [10]; -11.7% in experiment [11].

On to `COc1ccc(Cc2cccc(C3CCN(C)CC3)n2)cc1`, for which the Percent Effect in [1] is -2.99%; in [2], -55.4%; in experiment [3], 8.96%; in [4], 9.53%; in [5] it was -0.395%; in experiment [6], -1.62%. In addition, the Percent Effect in experiment [7] amounted to 6.55%; in experiment [8] it was 2.93%; in [9], 5.38%; in experiment [10] it was 1.3%; in [11], 1.29%.

In the case of `CC(O)CN1CCC(CNCc2cccc(OC(C)C)c2)CC1` (stereo unspecified), the Percent Effect in experiment [1] was -8.77%; in experiment [2], 8.11%; in [3], -23.9%; in [4], 28.4%; in [5], 8.21%; in experiment [6] it was -9.22%. The Percent Effect in experiment [7] is 1.26%; in experiment [8], 9.15%; in experiment [9], 6.4%; in experiment [10] it was 23.5%; in [11] it was -14.8%.

Turning to `CN1CCN(Cc2cn3c(n2)CN(C(=O)N2CCOCC2)CC3)CC1`, the Percent Effect in experiment [1] is -6.56%; in experiment [2], 5.2%; in [3], 1.33%; in experiment [4], 22.1%; in [5] it was 3.25%; in experiment [6], -5.52%. For the same compound, the Percent Effect is 0.499% in [7]; -12.5% in experiment [8]; 4.3% in experiment [9]; 11.1% in experiment [10]; 0.336% in [11].

Turning to `Cc1occc1C(=O)N1CCC2(CCC2NC(=O)c2ccn(C)c2)CC1` (stereo unspecified), the Percent Effect in experiment [1] is -5.67%; in experiment [2] it was 8.11%; in [3], 3.15%; in experiment [4], -1.3%; in [5], 4.79%; in experiment [6], -3.5%. Moreover, the Percent Effect in [7] is 12%; in [8], -2.79%; in [9] it was 6.49%; in experiment [10], 15.4%; in experiment [11], 3.75%.
